Assay results: PubChem BioAssay AID720519 (National Center for Advancing Translational Sciences (NCATS), 2013)
Results filed as inconclusive are left out. Calls come from the whole dose curve; as a rule, active = well fitted activation curve with a large enough effect; inconclusive = small, poorly fitted or top-dose-only effect; inactive = flat fitted curve, though single readings scatter.

Test: qHTS for Inhibitors of Cell Surface uPA Generation: Confirmatory Assay for Cherry-picked Compounds; note: 0% is about no effect
Settings: cell surface uPA activity generation, qHTS confirmation; series mostly up to 115 µM; inhibition: at the top concentration
In short: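 RAW 264.7 cells at 4000/well, incubated overnight, then treated with compounds. After 24 h at 37 C, viability was read by ATPlite luminescence. An increase in signal indicates blocked uPA-dependent LF entry.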

inhibition, inactive:
NC(=O)c1cc2ccncc2c2ccccc12 -1.41%, CC(C(=O)Nc1nccs1)c1ccc([N+](=O)[O-])cc1 (centres undefined) 4.15%, COc1cc(CNCCc2ccccc2)cc(Br)c1OCC(=O)Nc1ccccc1C -2.29%, CC1=NN(C(N)=S)C(=O)C1N=Nc1ccccc1C(=O)O (centres undefined) -1.34%, COc1cc(C2NC(=O)NC(C)=C2C(=O)OCC2CCCCC2)ccc1O (centres undefined) -0.323%, O=C(Nc1ccc(N2CCOCC2)cc1)c1ccc(Cl)c(S(=O)(=O)N2CCCC2)c1 -1.76%, COc1ccccc1NNC(=O)C(O)(c1ccccc1OC)c1ccccc1OC 1.06%, CC1(CC(=O)N/N=C/c2cc(Br)c(O)cc2O)OCCO1 -3.24%, O=C1CCCC/C1=C\Nc1ccc(S(=O)(=O)Nc2cnc3ccccc3n2)cc1 -1.58%, Cc1cc(C)cc(S(=O)(=O)c2cn(C)c3cc(N4CCN(C)CC4)c(F)cc3c2=O)c1 -2.26%, O=C(CCS(=O)(=O)c1ccc2c(c1)NC(=O)CS2)NCc1cccs1 0.665%, N/C(=N/OC(=O)c1ccccc1F)c1nonc1N -2.61%, CC1(C)CC(=O)C=C(c2ccc3ccccc3c2)C1 -0.951%, Cc1cc(C)nc(N2N=C(C(F)(F)F)CC2=O)n1 -2.08%, COCCCN1CC23C=CC(O2)C(C(=O)O)C3C1=O (centres undefined) -1.65%, Cc1cc(SCc2ccc(Cl)cc2)nc(=O)[nH]1 -3%, CN(C)CCNC(=O)Nc1ccc([N+](=O)[O-])cc1 -1.38%, Cc1ccnc(NC(=O)CCNS(=O)(=O)c2ccc(C)c(C)c2)c1 -1.55%, CCc1ccc(OCC(=O)N(Cc2cccs2)C2CCS(=O)(=O)C2)cc1 (centres undefined) 0.364%, Cc1ccc(/C=C/C(=O)O)cc1S(=O)(=O)N1CCc2ccccc21 -3.41%, O=C(NCC1CCCO1)c1ccc(NC(=O)c2ccc([N+](=O)[O-])cc2)cc1 (centres undefined) -0.412%, NC(=O)c1ccc(NC(=O)CN2CCN(S(=O)(=O)c3ccc4ccccc4c3)CC2)cc1 1.49%, Cc1ccc(S(=O)(=O)NNC(=O)c2ccc(F)cc2)cc1 0.277%, CCc1ccccc1NC(=O)CN(C)C(=O)CSc1nnc(Nc2cccc(C)c2C)s1 -2.94%, Cc1ccc(S(=O)(=O)NCC(=O)N/N=C/c2ccc(Cl)cc2)cc1 -1.38%, Cc1ccc(S(=O)(=O)NC(=O)Nc2nccs2)cc1 -3.13%, COc1ccc(OC)c(NC(=O)C2CC2c2ccccc2)c1 (centres undefined) -2.61%, CN(C)c1ccc(S(=O)(=O)N2CCC(Cc3ccccc3)CC2)cn1 -0.623%, COc1cc(CN2CCN(c3ncccn3)CC2)cc(OC)c1 -1.56%, CCCCOc1ccc(S(=O)(=O)N2CCCCC2)cc1 -1.94%, C#CCOCCOCCOCCNc1nc(N2CCOCC2)nc(N2CCN(C(=O)[C@H](CCC(=O)O)n3cc([C@@H](N)CCCCN)nn3)CC2)n1 -2.85%, Cc1[nH]c2ccc(C(=O)OC(C)C(=O)NC3CCCCC3C)cc2c1C (centres undefined) -3.36%, O=C(COC(=O)C1CC2C=CC1C2)NCc1ccccc1Cl (centres undefined) 1.24%, O=C(N/N=C/c1cccnc1)c1ccccc1[N+](=O)[O-] -3.09%, Clc1ccc(-c2nc3ccccn3c2CN2CCSCC2)cc1 -3.54%, CCC(C)Sc1nnc(NS(=O)(=O)Cc2ccccc2)s1 (centres undefined) -3.03%, COc1ccc(-c2cc(-c3ccccc3)nc3ncnn23)cc1 -2.6%, O=C(O)c1cc(N=Nc2c(O)[nH]c3ccc([N+](=O)[O-])cc23)ccc1Cl -0.969%, Cc1ccc(-c2nc(CS(=O)(=O)CC(=O)NCc3cccc(F)c3)c(C)o2)cc1 0.286%
